# Source: PubChem BioAssay
# Compounds with a hit are over-represented: about 4.3% of the library has one in this group of screens.
# MITF TRPM1 HTS: activators of MITF-driven TRPM1 promoter reporter, primary screen, cell-based, SK-MEL-5, luciferase, single point. SK-MEL-5 TRPM1-promoter luciferase, 24 h; % of positive control, neutral wells = 0. activation, % at 12.5 µM. 300,000 tested, 0.75% active. AID 588334, 2011;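 active = mean activation of at least 80% with every replicate also reaching 80%; inconclusive = mean reaches 80% but some replicate falls short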;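 also: 0% = neutral control wells and 100% = parthenolide positive control wells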
# SMARCA2 act: SMARCA2 (BRM) function activators, primary screen, cell-based, luminescence, high throughput | MG213 cells, MMTV-luciferase reporter, dexamethasone, overnight | activation, % at 9.1 µM | 370,000 tested, 1% active | AID 652017, 2013; in the data active = activation above about 7.8%;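 also: 0% = vehicle wells and 100% = reference activator wells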
# AF4-AF9 inh: inhibitors of AF4 peptide binding to AF9, primary screen, biochemical, AlphaScreen, biotin-AF4 peptide, FLAG-AF9, single point; inhibition, % at 10 µM; 350,000 tested, 0.47% active;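 active = every replicate reaching a set inhibition limit, whatever the replicate mean, cut at about 25% in these data; inconclusive = mean inhibition reaches that limit but some replicates miss it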;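 also: 0% = plate neutral control median and 100% = total signal loss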
# esBAF inh: Bmi1 luciferase reporter increase in mESCs, primary screen, esBAF inhibitor project, mouse ES cells, Bmi1 luciferase knock-in, single point | reporter increase, % at 12.5 µM | 350,000 tested, 2% active | 24 h; 100% = twice the neutral-well signal | AID 602393, 2012; in the data active = activation above about 40%; inconclusive = no clear call, values can overlap the other calls;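 also: 0% = median of the plate's neutral control wells and 100% = double that signal; a rise in the Bmi1 reporter signal indicates esBAF inhibition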
# FGF22 binding: binders of human FGF22 protein, primary screen, FGF22 synaptogenesis inhibitor project, biophysical, thermal shift, single point; Fibroblast growth factor 22 (Homo sapiens), Q9HCT0; recombinant FGF22 thermal shift, SYPRO orange fluorescence; percent of sucrose octasulfate shift, DMSO zero; activity (Tm shift, normalised), % at 9.99 µM; 340,000 tested, 1.5% active;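 active = mean Tm shift, scaled 0 neutral to 100 positive control, at about 1.3% or above, every replicate too, limit read from the data; inconclusive = no clear call, values can overlap the other calls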
# Target sequence (Q9HCT0 whole entry, looked up): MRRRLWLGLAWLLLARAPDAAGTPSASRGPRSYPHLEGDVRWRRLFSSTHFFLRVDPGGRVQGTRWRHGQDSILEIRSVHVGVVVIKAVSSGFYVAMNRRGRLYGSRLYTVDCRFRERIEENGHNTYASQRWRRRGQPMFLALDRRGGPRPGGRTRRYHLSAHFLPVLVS
# Wnt bcat act: Wnt/beta-catenin pathway activators, primary screen, cell-based, plate reader, single point. 300,000 tested, 1.2% active. activation, % at 9.35 µM. AID 743398, 2014. Wnt/beta-catenin reporter cell assay, activator; in the data active = activation above about 30%, passing the limit was not always enough; inconclusive = no clear call, values can overlap the other calls;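 also: 0% = neutral control wells and 100% = positive control wells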
# The depositor's hits bear a star; ? = inconclusive; . = no result given; ! = not confirmed by another sample.
SMILES,MITF TRPM1 HTS,SMARCA2 act,AF4-AF9 inh,esBAF inh,FGF22 binding,Wnt bcat act
CCOc1ccc2nc(N3CCOCC3)nc(C)c2c1,99*,4,.,34,.,.
CC(C)C#Cc1ccc([C@@H]2[C@H](CO)N3CCCCN(C(=O)c4ccc(F)cc4)C[C@@H]23)cc1,.,.,2,6,0,.
Cc1ccc2c(C)c(C(=O)Nc3cccnc3)oc2c1,46,7,.,27,.,.
CCCc1cc(C(=O)Nc2cccc(Cl)c2)no1,.,5,-3,54*,0,47*
Cc1oc(C(C)(C)C)cc1C(=O)Nc1ccc2c(c1)OCCO2,40,4,.,44*,.,.
Cc1cccnc1Nc1nc(-c2ccc(F)cc2)cs1,.,6,3,?,0,-4
NS(=O)(=O)c1ccc(CCNC(=O)CSc2nc3ccsc3c(=O)n2Cc2ccccn2)cc1,.,2,1,20,0,36*
c1ccc(-c2csc(N3CCN(c4ccccn4)CC3)n2)cc1,59,1,.,61*,.,?
CC(C)CN1C(=O)c2ccc(NC(=O)c3ccccc3F)cc2C1=O,69,0,.,47*,.,.
CCCCNC(=O)C1(C)CCCCN1C(=O)c1cccs1 (stereo not drawn),.,-3,-3,1,0,39*
COCCn1c(-c2ccccc2)nc2ccccc21,16,0,.,11,.,5
CCCNC(=O)N1C[C@H](C)[C@H](OC)CN(C)C(=O)c2ccc(NC(=O)CCC)cc2OC[C@@H]1C,.,.,-2,-6,0,.
CC1=CC(C)C2(CO)COC(c3ccc(O)cc3)C1C2C (stereo not drawn),-9,0,0,-12,43*,-1
COc1ccc(CC2(C)OC(c3ccc([N+](=O)[O-])cc3)=NN2C(C)=O)cc1 (stereo not drawn),-1,-1,27*,.,0,-5
O=C(NCCCO)/C(=C/c1ccc(-c2cccc([N+](=O)[O-])c2)o1)NC(=O)c1ccccc1,-2,1,2,4,0,-3
CC(=O)c1ccc(NC(=O)c2noc3c2CCCCC3)cc1,89*,4,.,-2,.,.
CC(=O)c1cc2c(cc1NC(=O)c1ccc(Cl)cc1)OCCO2,.,-2,2,-1,0,-2
O=C(Nc1ccc(F)cc1)N[C@H]1CC[C@H](CCn2cc(-c3ccccc3F)nn2)O[C@H]1CO,.,.,-1,-1,0,.
O=[N+]([O-])c1ccc(N/N=C\c2cccnc2)nc1,99*,-1,0,.,0,9
CC(=O)Nc1ccc(C(=O)Nc2nc(-c3ccccn3)cs2)cc1,11,-1,1,.,44*,0
CCN1CCc2c(sc(NC(=O)C3COc4ccccc4O3)c2C(N)=O)C1 (stereo not drawn),86*,5,-17,26,0,12
O=C(COC(=O)c1cccnc1Cl)Nc1ccc2c(c1)OCCO2,11,6,1,4,0,20
O=C(C[C@H]1CC[C@H]2[C@@H](COC[C@H](O)CN2C(=O)Nc2ccc(Cl)c(Cl)c2)O1)NCc1ccncc1,.,.,0,2,1,.
COc1cc(C(=O)Nc2ccc3ccccc3c2)cc(OC)c1OC,.,0,-6,.,0,3
Cc1noc(C)c1CSCC(=O)N(C)CC(=O)Nc1ccc(Cl)c(C(F)(F)F)c1,-8,-4,4,.,1.9*,-1
SMILES,MITF TRPM1 HTS,SMARCA2 act,AF4-AF9 inh,esBAF inh,FGF22 binding,Wnt bcat act
Cc1cccn2c(NC(=O)c3cccs3)c(-c3ccccc3)nc12,5,7.9*,.,.,.,.
CC(C)(C)S(=O)(=O)c1cnc(-c2ccc(Cl)cc2)nc1N,?,7,?,.,0,39*
CCCCNC(=O)C1(C)CCCCN1C(=O)c1c(C)noc1C (stereo not drawn),.,-1,-4,4,0,33*
Oc1ccc(/C=C/c2ccc3ccccc3n2)cc1,-70,-4,3,-39,0,-3
O=C(Nc1ccc(NC(=O)C2CC2)nc1)c1cccs1,57,0,.,36,.,.
N#Cc1ccc(-c2ccc(C3[C@@H]4CN(C(=O)Cc5ccccc5)C[C@H]3N4)cc2)cc1 (stereo partly drawn),.,.,.,.,0,.
COc1ccccc1-c1nnc(SC(C(=O)c2c[nH]c3ccccc23)c2ccccc2)n1C (stereo not drawn),-8,-2,-1,.,0,-11
CCOC(=O)c1ccc2nc(NC(C)=O)sc2c1,42,3,0,47*,43*,46*
C[C@@H]1CCCCO[C@H](CN(C)C(=O)NC2CCCCC2)[C@@H](C)CN([C@@H](C)CO)C(=O)c2cc(NC(=O)c3ccncc3)ccc2O1,.,.,-1,0,0,.
CN1C(=O)c2cc(NC(=O)C3CCCC3)ccc2OC[C@H]2O[C@H](CC(=O)Nc3ccccc3)CC[C@@H]21,.,.,0,-2,0,.
Cc1nc2cc(NC(=O)CCS(=O)(=O)c3ccccc3)ccc2s1,32,1,-3,.,44*,5
COCCNc1nc(-c2cc(C)n(CCc3ccc(OC)cc3)c2C)cs1,0,-3,5,-6,43*,-2
CC(=O)N[C@@H]1CC[C@@H](CCNC(=O)C2CCCCC2)O[C@H]1CO,.,.,-3,.,.,.
COC(=O)c1ccc(C(=O)OC)c(NC(=S)N2CCN(c3ccccc3)CC2)c1,-8,-2,.,.,.,.
C[C@@H]1CN([C@@H](C)CO)C(=O)c2cc(-c3ccccc3)cnc2O[C@@H]1CN(C)C(=O)Cc1ccccn1,.,.,-1,-1,0,.
O=C(Nc1ccccc1)c1cc2ccccc2s1,48,0,1,45*,0,13
C/C=C/c1ccc([C@H]2[C@@H](CNC(C)C)N(C(=O)c3ccccc3)[C@H]2CO)cc1,.,.,.,3,.,.
Cc1nnc2ccc(N3CCN(c4cccc(C(F)(F)F)c4)CC3)nn12,18,-2,51*,8,0,-1
Cc1c(OCC(F)(F)F)ccnc1CS(=O)c1nc2ccccc2[nH]1 (stereo not drawn),44,0,-5,48*!,0,10
c1ccc(-c2csc(N3CCOCC3)n2)cc1,81*,3,.,60*,.,39*
